# In PubChem BioAssay (Tox21):
# Results filed as inconclusive are left out. A call without a number means that no potency is given here. A number with no mark means an inactive call. Activity calls are given as the source filed them. Calls come from the whole dose curve; as a rule, active = well fitted cell-killing curve with a large enough effect in the repeat runs; inconclusive = weak or mixed curves, or effect the other way; inactive = flat fitted curve, though single readings scatter.
# Assay: qHTS RealTime-Glo MT Cell Viability Assay in HEK293 cells - 8 hour (AID 1224887); note: nearly all actives have a fitted effect of over 50% in size; for activity change, negative = cytotoxicity: top concentration of the series differs between compounds
# Conditions: RealTime-Glo luminescence; series mostly up to 76.8 µM
# Description: U.S. Tox21 Program National Center for Advancing Translational Sciences [NCATS] NIH Chemical Genomics Center [NCGC] U.S. Environmental Protection Agency [EPA] National Institutes of Environmental Health Sciences [NIEHS] National Toxicology Program [NTP] U.S. Food and Drug Administration [FDA] Tox21 Assay Overview: Measure of cell viability is critical in the cell-base assay. Analysis of cell viability is necessary for the characterization of cell responses to cytotoxic drugs and environmental stress. A RealTime-Glo MT Cell Viability Assay to monitor cell viability in real time of continues cell culture during 40 hours of compound treatment was used to screen Tox21 10K library compounds in Hek293 cells. The RealTime-Glo MT Cell Viability Assay is a nonlytic, homogeneous, bioluminescent method to measure cell viability in real time using a simple, plate-based method. The assay involves adding NanoLuc luciferase and a cell-permeant prosubstrate to cells in culture. Viable cells reduce the proprietary prosubstrate to generate a substrate for NanoLuc luciferase. This substrate diffuses from cells into the surrounding culture medium, where it is rapidly used by the NanoLuc Enzyme to produce a luminescent signal. The signal correlates with the number of viable cells, making the assay well suited for cytotoxicity studies.
# Tox21 Assay Protocol Summary: The mixture of Hek293 cell suspension and reagents were dispensed at 600cells/6 ul/well in 1536-well tissue culture treated black solid bottom plates using a Multidrop dispenser. After the assay plates were incubated at a 37 C/5% CO2 incubator for 5 hours, 23 nL of compounds dissolved in DMSO, positive and negative controls was transferred to the assay plate by a pintool work station. The plates were incubated at 37 C for 40 hours. The luminescence intensity were measured at 0h, 8h, 16h, 24h, 32h and 40h time points using ViewLux plate reader during compound treatment.
# Potency is the fitted concentration of half-maximal effect.
Compound,Potency,"activity change, negative = cytotoxicity"
Cc1sccc1Br,inactive,–
Cc1cnc(NS(=O)(=O)c2ccc(N)cc2)nc1,inactive,–
CC(C)c1cc2c(cc1S(=O)(=O)O)[C@@]1(C)CCC[C@@](C)(C(=O)O)[C@@H]1CC2,inactive,–
NC(=O)c1ccc([N+](=O)[O-])cc1,inactive,–
CC(=O)Nc1c(I)cc(I)c(C(=O)O)c1I,inactive,–
CCc1ccc(O)c(OC)c1,inactive,–
OC[C@]1(O)OC[C@@H](O)[C@H](O)[C@@H]1O,inactive,–
CCN1CCC[C@H]1CNC(=O)c1cc(S(N)(=O)=O)ccc1OC,inactive,–
COc1ccc(CCN(C)CCCC(C#N)(c2cc(OC)c(OC)c(OC)c2)C(C)C)cc1OC (stereo not given),21.3 µM (active),–
N[C@H](C(=O)O)c1ccc(O)cc1,–,4.01% [at 15.8 µM]
CCOC(=O)Nc1ccc(NCc2ccc(F)cc2)nc1N,inactive,–
CC(C)(c1ccc(O)cc1)c1ccc(O)cc1,inactive,–
NC(=O)COCCN1CCN(C(c2ccccc2)c2ccc(Cl)cc2)CC1 (stereo not given),inactive,–
CCCCCCCCCCCC,inactive,–
O=C1NC(=O)[C@@]2(CCOc3ccc(F)cc32)N1,inactive,–
CCOC(=O)[C@H](CCc1ccccc1)N[C@@H](C)C(=O)N1[C@H](C(=O)O)C[C@@H]2CCC[C@@H]21,inactive,–
CN1N=C(C(N)=O)CCC1=O,inactive,–
C=CCS(=O)(=O)O,inactive,–
OCCCC1CCCCC1,inactive,–
NC(=O)Nc1ccccc1,inactive,–

Compound,Potency,"activity change, negative = cytotoxicity"
C=CCOCC(CC)(CO)COCC=C,inactive,–
Nc1c2c(nc3ccccc13)CCCC2O (stereo not given),inactive,–
NS(=O)(=O)c1ccccc1Cl,inactive,–
NC(CSCC(=O)O)C(=O)O (stereo not given),inactive,–
CCN(CC)CCOCCOC(=O)C1(c2ccccc2)CCCC1,inactive,–
N=C(N)c1ccccc1,inactive,–
Cc1ccc(C#N)cc1,inactive,–
OC1CCCCC1c1ccccc1 (stereo not given),inactive,–
COc1ccc2c(c1)c(CC(=O)OCC(=O)O)c(C)n2C(=O)c1ccc(Cl)cc1,inactive,–
CCCc1cc(C(N)=S)ccn1,inactive,–
CCOC(=O)c1ccc(C)cc1,inactive,–
CCC(C)S (stereo not given),–,2.1% [at 2.72 µM]
CCN1CCC[C@H]1CNC(=O)c1c(O)c(Cl)cc(Cl)c1OC,inactive,–
Brc1c(NC2=NCCN2)ccc2nccnc12,inactive,–
COCCCOCCCOC,inactive,–
COC(=O)C1=C(C)NC(C)=C(C(=O)OC)C1c1ccccc1[N+](=O)[O-],inactive,–
CC(=O)OCC(CCn1cnc2cnc(N)nc21)COC(C)=O,inactive,–
CC(NC(CCc1ccccc1)C(=O)O)C(=O)N1C(=O)N(C)CC1C(=O)O (stereo not given),inactive,–
CCSC(=O)N(CC(C)C)CC(C)C,inactive,–
OC(CCN1CCCCC1)(c1ccccc1)C1CC2C=CC1C2 (stereo not given),inactive,–
